G9a inh = inhibitors of human histone lysine methyltransferase G9a; Q96KQ7; G9a H3K9 monomethylation, AlphaScreen, 2 h; Potency, µM (titrated, usually from 102 µM), for inactives: at the top dose activity, negative = inhibition, most hits filed as inhibitors; 350,000 tested, 8.8% active; AID 504332; note: % is set by controls: 0 for no effect and ±100 for the full control effect; nearly all actives have a fitted effect of over 75% in size
Target sequence (Q96KQ7 913-1193 limits assumed): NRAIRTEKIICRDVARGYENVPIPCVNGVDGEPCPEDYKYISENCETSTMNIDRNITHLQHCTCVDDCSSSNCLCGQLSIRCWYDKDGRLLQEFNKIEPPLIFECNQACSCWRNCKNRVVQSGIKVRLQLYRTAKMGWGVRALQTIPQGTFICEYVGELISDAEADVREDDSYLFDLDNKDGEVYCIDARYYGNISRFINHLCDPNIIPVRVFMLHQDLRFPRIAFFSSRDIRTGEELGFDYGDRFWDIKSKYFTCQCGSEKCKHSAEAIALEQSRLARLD
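Readings reflect AlphaScreen signal from monomethyl-H3K9 antibody detection. HMT at 20 nM; substrate b-H3K9 500 nM; cofactor SAM 20 uM; 2 h RT reaction; compounds tested as titrations in qHTS with 15 min preincubation.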
JMJD2A Tudor = JMJD2A Tudor domain (human) inhibition | AlphaScreen JMJD2A-Tudor / H3K4me3 peptide binding | Potency, µM (doses to about 114 µM), for inactives: at the highest dose activity change, negative = inhibition, actives largely listed as inhibitors | 390,000 tested, 4.4% active | AID 504339; note: % is set by controls: 0 for no effect and ±100 for the full control effect; nearly all actives have a fitted effect of over 50% in size
Sfp inh = Sfp phosphopantetheinyl transferase inhibition | Q9F4F7 | 310,000 tested, 3.5% active | AID 1490 | Potency, µM, inactives show largest response in the series, negative = inhibition, most hits filed as inhibitors | Biochemical Sfp PPTase activity, qHTS;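 note: the enzyme is Sfp with the accession as filed and its product quenches rhodamine fluorescence; 0% = enzyme reaction without inhibitor and -100% = no enzyme wells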
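Fluorescence-quenching assay: 15 nM Sfp-PPTase preincubated 15 min at room temperature with compound, then 5 uM rhodamine-CoA and 12.5 uM BHQ-2-labelled YbbR peptide added. Fluorescence (ex 525/em 598 nm) read at start and after 30 min; difference gives rate.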
L3MBTL1 inh = L3MBTL1 (human) inhibition | Q9Y468 | AlphaScreen L3MBTL1–H3K9me1 peptide binding | Potency, µM (top dose mostly 57.1 µM), for inactives: at the highest dose activity, negative = inhibition, hits mostly inhibitors | 230,000 tested, 0.66% active | AID 485360; note: % is set by controls: 0 for no effect and ±100 for the full control effect; nearly all actives have a fitted effect of over 60% in size
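Read-out is AlphaScreen signal from streptavidin donor and nickel chelate acceptor beads (10 ug/mL final each) bridging L3MBTL1 (50 nM) and biotinylated K9-monomethylated H3(1-15) peptide (75 nM), after 30 min compound exposure at room temperature.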
BAZ2B inh = BAZ2B (human) inhibition; Q9UIF8; AlphaScreen BAZ2B-H3K14Ac peptide displacement; Potency, µM (top dose mostly 114 µM), for inactives: top-dose activity change, negative = inhibition, usual class: inhibitors; 360,000 tested, 4.4% active; AID 504333; note: % is set by controls: 0 for no effect and ±100 for the full control effect; nearly all actives have a fitted effect of over 60% in size
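BAZ2B (50 nM) with biotin-H3(5-23)K14Ac peptide (50 nM) in PBS pH 7.4, 0.01% Tween-20, preformed 30 min, then compound 30 min at room temperature; top concentration 110uM. AlphaScreen streptavidin donor/nickel chelate acceptor beads (10 ug/mL final), 20 min dark, signal read.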
HP1b binding inh = inhibitors of HP1-beta chromodomain binding to methylated histone tails; Potency, µM (series often up to 114 µM), without a hit: top-dose activity change, negative = inhibition, actives largely listed as inhibitors; 390,000 tested, 0.56% active; AlphaScreen HP1-beta / biotin-H3K9me3 peptide binding; P83916; note: nearly all actives have a fitted effect of over 70% in size
Target sequence (P83916 whole entry, looked up): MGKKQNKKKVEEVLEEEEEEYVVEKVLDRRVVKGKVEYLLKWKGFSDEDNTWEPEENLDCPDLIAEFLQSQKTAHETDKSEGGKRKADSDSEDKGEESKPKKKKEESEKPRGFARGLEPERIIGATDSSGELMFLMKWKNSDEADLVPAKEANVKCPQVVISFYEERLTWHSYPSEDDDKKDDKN
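HP1-beta protein (50 nM final) preincubated 30 min at room temperature with biotinylated H3(1-18)K9me3 peptide (50 nM) in PBS pH 7.4, 0.01% Tween-20, then compound added for 30 min. AlphaScreen streptavidin donor/nickel chelate acceptor beads (10 ug/mL final), 30 min dark, luminescence read.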
Active calls of the source: *; ? = inconclusive; / = not tested or not shown; [ ] = dose if it differs, or a comment. Sampled rows, rich in hits. Any-hit rate of the full collection: about 12%. Calls come from the whole dose curve; as a rule, active = well fitted curve in the direction sought with a large enough effect; inconclusive = small, poorly fitted or top-dose-only effect, or another doubt; inactive = no such curve, though single readings can be large; an effect the other way counts as inactive or inconclusive. Potency is the fitted concentration of half-maximal effect.

SMILES	G9a inh	JMJD2A Tudor	Sfp inh	L3MBTL1 inh	BAZ2B inh	HP1b binding inh
CCn1c(=O)c([N+](=O)[O-])c(N2CCN(Cc3ccc4c(c3)OCO4)CC2)c2ccccc21	32µM*	?	8%	-4%	?	?
COC(=O)N1C(=O)[C@@](Cc2ccccc2)(c2ccccc2)N1C(=O)OC	/	-21%	-4%	8%	-7%	38%
CCOC(=O)c1sc(NS(=O)(=O)c2ccccc2)nc1C	-2%	-16%	14%	1%	3%	24%
COc1ccc(NC(=O)C2CCN(S(=O)(=O)c3ccc4[nH]c(=O)ccc4c3)CC2)c(OC)c1	3%[59 µM]	8%	/	/	4%	28%[57 µM]
CSc1nnc(NC(=O)c2nc(S(=O)(=O)Cc3ccccc3F)ncc2Cl)s1	28µM*	22µM*	?	/	-11%	16%[57 µM]
CC(=O)NC12CC3CC(C1)CC(C(=O)Nc1cccc(S(=O)(=O)N4CCCCCC4)c1)(C3)C2	/	-20%	/	/	/	24%
CC1(C)CC(=O)C(N=Nc2cc(S(=O)(=O)N3CCOCC3)ccc2Cl)=C(O)C1	50µM*	2%	-2%	32µM*	56µM*	34%
COc1ccc(CN=C2NN=C(c3ccccc3)CS2)cc1	35µM*	?	45µM*	/	/	-5%
Cc1cccc(-n2c(O)c(C=Nc3ccc(O)cc3)c3ccccc3c2=O)n1	50µM*	-24%	7%	-9%	?	10%
O=C(CN1C(=O)S/C(=C\c2cc(Cl)c(O)c(Cl)c2)C1=O)Nc1ccccc1	/	?	6%	-5%	45µM*	-16%
CN1CCc2c(sc3c2C(=O)NC(c2ccccn2)N3)C1 (stereo not given)	25µM*	20µM*	16µM*	?	45µM*	36%
O=c1c(C(c2ccc(O)cc2)c2c(O)nc3n(c2=O)CCS3)c(O)nc2n1CCS2	?	45µM*	14µM*	3%	?	8%
COc1ccc(-c2nc(-c3ccccc3)c(-c3cccs3)[nH]2)cc1OC	-5%[12.7 µM]	40µM*	7%	/	9%	-22%
COc1cc(NC(=S)NCc2ccc(S(N)(=O)=O)cc2)c(OC)cc1Cl	35µM*	-23%	-23%	0%	?	?
CCc1ccc(-n2c(C)cc(/C=N/NC(=O)c3ccncc3)c2C)cc1	/	?	-23%	-27%	40µM*	-3%
O=[N+]([O-])c1ccc(-n2nncc2-c2ccc(Cl)cc2)cc1	-13%[59 µM]	?	12%	/	?	-23%
COc1ccc(OC)c(-c2csc(NC(=O)Cc3ccc(OC)c(OC)c3)n2)c1	50µM*	?	4%	/	?	-12%
Cn1c(=O)c2ncn(CC(=O)Nc3ccc(N4CCOCC4)cc3)c2n(C)c1=O	14µM*	-6%	-12%	/	-4%	12%
COc1cc(C)ccc1OCCSc1nc2ccc(NC(=O)c3cccs3)cc2s1	2%[59 µM]	-21%	/	/	-2%	23%
OCCNCCSc1nc(C2CCCCC2)n(-c2ccccc2Cl)n1	?	0.89µM*	-24%	2%	?	-11%
O=C(CN1C(=O)NC2(CCCCC2)C1=O)NCCc1ccccc1	/	-7%	/	-1%	/	42%
Cc1c(C(=O)OCC(=O)NCCc2ccc(S(N)(=O)=O)cc2)oc2ccccc12	-10%[12.7 µM]	-13%	/	-1%	-1%	18%
Cc1ccc(-c2nn(-c3ccccc3)cc2CC(=S)N2CCOCC2)cc1	-7%	-19%	9%	-11%	-24%	23%
CCOc1ccc(C(=O)Nc2ccc3nc(Nc4cccc(C(F)(F)F)c4)cc(C)c3c2)cc1OCC	7%[59 µM]	-4%	/	/	-12%	30%
CC(C)(O)C#Cc1ccc(C(=O)N2CCC(C(N)=O)(N3CCCCC3)CC2)o1	/	7%	7%	/	-7%	6%
SMILES	G9a inh	JMJD2A Tudor	Sfp inh	L3MBTL1 inh	BAZ2B inh	HP1b binding inh
COc1cc2c(cc1NC(=O)COc1cc(C)cc(C)c1)oc1ccccc12	4%[59 µM]	-3%	/	/	-1%	16%
COc1ccccc1NC(=O)c1ccccc1NC(=O)c1cc(Cl)ccc1NC(=O)c1ccco1	0%[59 µM]	13%	16µM*	-14%	-22%	32%
O=C1Nc2cc(C(F)(F)F)ccc2N2CCCCC12 (stereo not given)	50µM*	0%	6%	/	-14%	49%
CCc1ccc(C(c2c(C)nn(-c3ccccc3)c2N)c2c(C)nn(-c3ccccc3)c2N)cc1	?	56µM*	-5%	-11%	?	-35%
O=C(NC(=S)Nc1ccc(N2CCCCC2)cc1)c1ccco1	?	40µM*	0%	?	45µM*	16µM*
O=C(CSc1nc(-c2cccs2)nc2cc(=O)[nH]n12)Nc1ccc(F)cc1	26%[59 µM]	-17%	/	/	-4%	21%
CCN(CC)C(=O)[C@H]1C[C@H](CC(=O)NCCN2CCOCC2)C(=O)N2CCc3c([nH]c4cc(-c5ccco5)ccc34)[C@]12C	/	-34%	/	-4%	/	-1%
O=C(O)Cc1sc(Nc2cccc3ccccc23)nc1-c1ccc(F)cc1	45µM*	-12%	1%	/	-23%	4%
Cc1cc2[nH]c(=O)c(=O)[nH]c2cc1S(=O)(=O)Nc1ccc(OC(F)(F)F)cc1	-3%[59 µM]	-10%	/	/	-1%	0%
CCS(=O)(=O)C1=NN2C(=N)/C(=C\c3ccc(SCc4ccco4)o3)C(=O)N=C2S1	13µM*	32µM*	20µM*	32µM*	50µM*	?
O=C(CSc1nncc2ccccc12)Nc1cccc(C(=O)O)c1	/	1%[11.4 µM]	?	/	?	-9%
CCc1ccc(C(=O)c2cn(CC(=O)NCCc3ccccc3)c3nc(C)ccc3c2=O)cc1	7%[59 µM]	-29%	/	/	-1%	11%
CCNc1nc(-c2ccc(OC(F)F)cc2)c(C)s1	40µM*	-27%	?	/	-29%	-10%
Cn1c(SCC(=O)c2ccc3c(c2)Cc2ccccc2-3)nnc1-c1cccc(N)c1	?	-22%	13%	-14%	-11%	11%
Cc1ccc(Nc2nc(C)cs2)cc1	35µM*	?	22µM*	-6%	-23%	?
COc1ccc(C(NC(=O)/C=C/c2ccco2)c2ccc(OC)c(OC)c2)cc1 (stereo not given)	18µM*	-16%	20µM*	?	?	-1%
CCOC(=O)Nc1nc2ccc(Cn3cccc3)cc2[nH]1	/	2%	/	/	/	33%
Cc1cc(C)cc(NC(=O)C(=O)NCC(c2cccnc2)N2CCOCC2)c1 (stereo not given)	-39%[59 µM]	-17%	/	/	79µM*	20%
O=C(CCn1ccc2ccccc21)Nc1ccc(N2CCOCC2)cc1	50µM*	-27%[57.1 µM]	7%	-12%	-9%	-10%
C/C(CC(=O)Nc1ccc(N(C)C)cc1)=N\NC(=O)Cc1csc(N)n1	45µM*	?	?	-4%	?	-8%

Screening data (PubChem)
